Screening data (PubChem BioAssay)
Pf growth 48h = P. falciparum growth inhibition at 48 hours (one generation). Potency, µM (highest dose often 28.7 µM), actives largely listed as inhibitors. AID 504832. actives 5.9% (n = 310,000). P. falciparum luciferase growth in erythrocytes, 48 h
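First compound was added to culture medium, then infected red cells at 0.1% parasitemia and 2% hematocrit (final). After incubation at 37 C under 5% CO2, luciferase detection reagent was dispensed and light output recorded.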
Shiga inhibitor = blocks Shiga toxin action in Vero cells. AID 2315. inhibition, % at 38.7 µM. Vero cells, Shiga toxin protein synthesis inhibition reporter. actives 9.2% (n = 290,000); in the data active = inhibition mostly above about 28%, no sharp cut-off; inactive = mostly below about 43%
Pf growth 96h = P. falciparum growth inhibition at 96 hours; Potency, µM (top dose mostly 28.7 µM), hits mostly inhibitors; AID 504834; actives 6.9% (n = 320,000); P. falciparum luciferase reporter growth, 96 h
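P. falciparum expressing integrated firefly luciferase grown in erythrocytes (2% hematocrit, 0.05% parasitemia final) with compounds for 96 hours at 37 C, 5% CO2. Growth inhibition read as loss of luminescence after adding luciferase detection reagent.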
CHX counter = affects cycloheximide protein synthesis inhibition readout, counter-screen; cell reporter, cycloheximide protein synthesis inhibition counterscreen; max response, %; actives 12% (n = 300,000); AID 2314; in the data active = max response mostly above about 13%, no sharp cut-off; inactive = mostly below about 14%; note: read at 38.3 µM for the half of the compounds with a filed dose
Hits are given with their value; – = inactive; ? = inconclusive; · = no result shown; + = active, no number. Sampled rows, rich in hits. Any-hit rate of the full collection: about 21%. Unless noted, calls come from the whole dose curve; as a rule, active = well fitted inhibition curve with a large enough effect; inconclusive = small, poorly fitted or top-dose-only effect, or another doubt; inactive = no such curve, though single readings can be large or run the other way.

SMILES | Pf growth 48h | Shiga inhibitor | Pf growth 96h | CHX counter
C/C(=N/NC(=O)c1cccs1)c1ccc(N2CCOCC2)cc1 | – | 70 | – | 51
O=C(CN1CCCCC1)Nc1nc(-c2ccccc2)cs1 | · | 35 | – | 35
COc1ccc(N(C)S(=O)(=O)c2c(C)[nH]c(=O)[nH]c2=O)cc1 | – | – | ? | –
S=C(N=Nc1ccccc1)NNc1ccccc1 | – | 122 | – | 54
COc1ccc(CCN(C(=O)c2ccco2)C(C(=O)NC2CCCC2)c2ccncc2)cc1OC (stereo unspecified) | – | – | – | –
COc1cc(OC)cc(C(=O)N2CCN(Cc3ccccc3Br)CC2)c1 | – | – | – | –
Nc1c2c(nc3ccccc13)CCCC2O (stereo unspecified) | – | · | 11µM | ·
CSc1nsc(SCC(=O)Nc2ccccc2F)n1 | – | 58 | – | 31
COc1ccccc1OCc1csc(N)n1 | – | – | – | –
O=[N+]([O-])c1ccc(Cl)c(/C=N/NC(=S)Nc2ccccc2)c1 | ? | – | ? | –
CC(C)(C)NC(=O)/C=C/c1cccs1 | – | – | – | 17
O=C(CCCSc1nc2ccccc2[nH]1)Nc1nnc(C2CC2)s1 | ? | – | ? | –
CCOCC(=O)Nc1cc(-c2cn3cccnc3n2)ccc1C | – | – | – | –
O=C(N/N=C(\c1ccccc1)c1ccccn1)c1cccc([N+](=O)[O-])c1 | ? | – | ? | –
COc1ccc2c(c1OC)C(=O)N1c3ccccc3C(=O)N(c3ccccc3)C21 (stereo unspecified) | 13µM | – | 10µM | –
Cc1cccc(-c2nc(C)cc(=O)[nH]2)c1 | – | – | – | –
Cc1ccc(CNC(=O)CSc2ncccn2)cc1 | – | 43 | – | 24
COc1ccc(OC)c(-c2nc(C(=O)NC3CCN(Cc4ccccc4)CC3)cc3c2[nH]c2ccccc23)c1 | 8.28µM | – | 3.7µM | –
CC1CCN(CCCNS(=O)(=O)c2ccc3c(c2)CCN3C(=O)C2CC2)CC1 | – | – | ? | –
CC(=O)/C=C(\C)N=Nc1c(O)[nH]c2ccccc12 | – | 56.3 | – | 32.3
C=CCn1c(C)cc(C(=O)COC(=O)c2ccc(N)c([N+](=O)[O-])c2)c1C | – | 58 | – | 55
C=CCn1c(C)nc2c(sc3nc4c(cc32)COC(C)(C)C4)c1=O | – | 50 | – | 43
CN(C)CCCNCC(=O)c1c(-c2ccccc2)n(C)c2ccccc12 | · | – | ? | –
C=CCn1c(O)c(N=Nc2ccccc2O)c2ccccc21 | 9.3µM | · | – | ·
O=C(NNc1cccc(Cl)c1)c1cccnc1Oc1ccccc1 | – | – | – | –
SMILES | Pf growth 48h | Shiga inhibitor | Pf growth 96h | CHX counter
Cc1ccc(S(=O)(=O)Nc2c(Cl)c(Cl)c(O)c3ccccc23)cc1 | – | 46.6 | ? | 34.0
COc1c(O)cc2c(c1O)[C@@H]1O[C@@H](CO)[C@@H](O)[C@@H](O)[C@@H]1OC2=O | – | · | – | ·
O=C(NC(=S)Nc1ccccc1)c1csnn1 | – | – | ? | 22
CC(C)CCOc1ccc(N)cc1 | · | 23.8 | · | 12.3
CCOC(=O)Cc1csc(SCC(=O)NC2CCC(C)CC2)n1 (stereo unspecified) | – | · | – | ·
COc1ccc(C(=O)NCC(=O)N2CCC(Cc3ccccc3)CC2)cc1OC | ? | · | – | ·
COc1cccc(CCNC(=O)c2cc(COc3c(F)cccc3F)on2)c1 | – | – | ? | 16
Cc1ccccc1-c1cc(-c2ccccc2O)n[nH]1 | – | 75 | · | 30
Cc1nc(CCNC(=O)c2cc(COc3ccc(F)cc3Cl)on2)sc1C | – | – | – | –
O=C(Nc1ccc2nsnc2c1)N1CCCCCC1 | · | – | – | 42.5
Cc1cc(C)n2ncc(C(=O)NCc3ccc(Cl)cc3)c2n1 | · | – | ? | –
CCOC(=O)c1c(C)c(C(=O)Nc2ccc3c(c2)OCO3)c(C)n1C | ? | 41 | – | –
COc1ccc(Br)cc1/C=C/C(=O)Nc1ccc2ccccc2c1 | – | – | – | 33
C/C1=C/C(=O)O[C@@H]2C[C@@H](CC[C@H](C)/C=C\CC1)O[C@@](O)(C1CSC(=O)N1)C2 (stereo partly specified) | · | – | · | –
Cc1cc2nc(-c3ccc(SCC(=O)N4CCOCC4)nc3)[nH]c2cc1C | – | 70 | – | 33
CCc1nc2ccc(C(=O)NC3CCC(C)CC3)cc2nc1CC (stereo unspecified) | – | – | – | –
CC(=O)c1ccc(S(=O)(=O)N(Cc2cc3cc4c(cc3[nH]c2=O)OCCO4)CC2CCCO2)cc1 (stereo unspecified) | – | 93 | – | 37
Cc1ccnc(NCc2cccc3ccccc23)c1 | – | – | – | –
COc1ccc(-c2nnc(SCc3ccccc3F)o2)cc1 | · | 118 | – | 47
COC(=O)/C=C/c1ccc(-n2ccnc2)cc1 | – | 38 | – | 40
COC(=O)c1ccc(C2SCC(=O)N2Cc2ccccc2)cc1 (stereo unspecified) | – | – | – | –
CCC1(c2ccc(OC)cc2)NC(=O)N(C)C1=O (stereo unspecified) | · | – | · | –
CC(C)[C@@H](CSc1ccccc1)N1CCN(Cc2ccccc2)CCC1=O | 15µM | – | – | –
Cc1ccsc1C1Nc2ccc3ncccc3c2C2=C1C(=O)CC(C)(C)C2 (stereo unspecified) | 1.7µM | – | 1.2µM | –
O=C(NC1CCCC1)C(c1ccc(Cl)cc1)N(Cc1ccc(F)cc1)C(=O)CCl (stereo unspecified) | – | – | – | –
SMILES | Pf growth 48h | Shiga inhibitor | Pf growth 96h | CHX counter
CCOC(=O)c1nc(C)n(-c2cc(OC)c(Cl)cc2Cl)n1 | – | 41 | – | 46
CCc1ccccc1NC(=O)CCN1C(=O)c2ccccc2C1=O | · | – | ? | –
Cc1cc2c(cc1C)CSC(c1c(O)ccc3ccccc13)SC2 | 12µM | – | · | –
CCCCn1c(N)c(N(Cc2ccccc2OC)C(=O)c2cc(CC)c(C)s2)c(=O)[nH]c1=O | 13.1µM | · | ? | ·
O=C(N/N=C\c1ccc(CNS(=O)(=O)c2ccc(Cl)cc2)o1)C(=O)Nc1ccc(Oc2ccccc2)cc1 | – | – | – | –
O=C(CSc1cccs1)NCCc1ccccc1 | – | + | – | 42
Cc1cc(C)nc(NC(=S)NC(=O)c2ccccc2)n1 | – | – | 0.93µM | –
CC(C)c1ccc(/C=N\NC(=O)c2ccc(Cn3cccn3)o2)cc1 | – | 71.4 | – | 53.6
O=C(/C=C/c1ccccc1)NCC(=O)N/N=C/c1cccs1 | – | – | ? | –
CCOC(=O)C1C(=O)C=C(c2ccc(C)cc2)CC1c1cccc([N+](=O)[O-])c1 (stereo unspecified) | ? | – | 6.6µM | –
O=C(CCN1C(=O)c2ccc([N+](=O)[O-])cc2C1=O)Nc1ccccc1C(=O)O | – | – | – | –
CCCn1c(=O)c(F)cn(Cc2ccc(OC)c([N+](=O)[O-])c2)c1=O | – | – | – | –
CC(C)(C)c1ccc(C(=O)NNc2ncccc2-n2cccc2)cc1 | ? | – | ? | –
O=c1c2ccccc2nnn1CSc1nnc2sc3ccccc3n12 | – | 79.2 | – | 37.8
COC(=O)c1cnc(N2CCCN(S(=O)(=O)c3ccc(C(F)(F)F)cc3)CC2)nc1C(F)(F)F | – | – | – | –
